Hits are enriched below; roughly 7.8% of the tested compounds scored in any of these assays.
LASV entry inh: inhibitors of Lassa virus binding or cell entry | AID 540256 | 300,000 tested, 1.2% active | Lassa virus pseudotype entry inhibition, cell reporter | Potency, µM (highest dose often 37.9 µM), for the others: at the highest dose activity change, negative = inhibition, most hits filed as inhibitors; calls by dose curve; tested in HEK293 cells; also: potency is read from the fitted curve at half-maximal effect; nearly all actives have a fitted effect of over 50% in size
VACV mCherry inh: vaccinia inhibition (mCherry reporter); Vaccinia virus mCherry reporter infection, fluorescence; Potency, µM (series often up to 36.5 µM), for inactives: at the highest dose activity change, negative = inhibition, actives largely listed as inhibitors; 310,000 tested, 0.63% active; AID 720579; calls by dose curve; tested in A549 cells; also: potency is read from the fitted curve at half-maximal effect; nearly all actives have a fitted effect of over 35% in size
Marburg entry inh: Marburg virus entry inhibition; Marburg virus pseudotyped entry inhibition, cell reporter; 300,000 tested, 1.8% active; Potency, µM (highest dose often 37.8 µM), inactives show at the highest dose activity change, negative = inhibition, most hits filed as inhibitors; calls by dose curve; tested in HEK293 cells; also: potency is read from the fitted curve at half-maximal effect
HCV inhibitor: HCV inhibition. AID 651820. Huh7.5.1 HCVcc-Cre infection, luciferase reporter, 44 h. Potency, µM (doses to about 41.8 µM), for the others: at the highest dose activity change, negative = inhibition, usual class: inhibitors. 340,000 tested, 3.4% active; active = well fitted inhibition curve with a large enough effect; inconclusive = small, poorly fitted or top-dose-only effect, or another doubt; inactive = no such curve, though single readings can be large or run the other way; also: potency is read from the fitted curve at half-maximal effect
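Whole-lifecycle infectious HCVcc-Cre system; cells 1,000/well, compound then virus (~0.5 moi) added 4 h after plating, 44 h culture. Luciferase read 15 sec following 15 min substrate incubation, room temp.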
VACV Venus inh: inhibitors of vaccinia virus (Venus reporter). Vaccinia virus Venus reporter expression, fluorescence. Potency, µM (highest dose often 36.5 µM), for the others: top-dose activity change, negative = inhibition, actives largely listed as inhibitors. 330,000 tested, 0.46% active. AID 720580; calls by dose curve; tested in A549 cells; also: potency is read from the fitted curve at half-maximal effect; nearly all actives have a fitted effect of over 30% in size
HCMV inh: human cytomegalovirus inhibition | HFF cells, HCMV-luciferase reporter, 72 h; stronger effect = lower value | activity change, negative = inhibition, % at 57.5 µM | 410,000 tested, 4.5% active | AID 1259415; in the data active = activity change below about -60%; inconclusive = no clear call, values can overlap the other calls; inactive = above about -39%
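Steps: HFFs plated, 16 h 37C; compounds added; HCMV-luciferase added to MOI 1 PFU/cell; 72 h 37C; OneGlo reagent, 5 min room temperature; luminescence read, normalized to controls.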
An asterisk follows results filed as active; i = inactive; ? = inconclusive; · = no result given; [ ] = remark or other dose. % is scaled to controls: 0 for no effect and ±100 for the full control effect.

SMILES | LASV entry inh | VACV mCherry inh | Marburg entry inh | HCV inhibitor | VACV Venus inh | HCMV inh
CCCNC(=O)c1ccc(-n2c(-c3ccccc3)cc3c2CCC(C)C3)cc1 (centres undefined) | ? | -28.5% | · | · | -25.7% | -99.2*
O=C1C[C@@H](c2ccccc2)[C@H](c2ccc(Br)cc2)O1 | · | · | -17.0%[14.2 µM] | · | · | ·
O=C(Nc1nc(-c2ccc(F)c(F)c2)cs1)c1ccc(OCC2CCCO2)cc1 (centres undefined) | -23.0% | -24.3% | ? | ? | -19.2% | -69.3*
COc1ccccc1-n1cc(C(=O)NCCN2Cc3ccccc3OC(c3ccsc3)C2)cn1 (centres undefined) | · | -17.1% | · | · | 0.5% | ·
Cn1c(=O)n(CCc2ccccc2)c(=O)c2c1nc1n2CCCN1Cc1ccccc1 | 15.8µM* | · | ? | 15.8% | -7.0% | 15.7
Cc1ccccc1-c1nc(CN2CCC(C(=O)NCCC3=CCCCC3)CC2)c(C)o1 | ? | · | ? | 6.31µM* | · | -4.0
CCOC(=O)c1c(C)n(CCNC(C)=O)c2ccc(OC)cc12 | -11.4% | -11.3% | -21.9% | -8.3% | -10.2% | 28.4
Cc1ccc(C(=O)/C=C/c2cn(CC(O)CN3CCc4ccccc43)c3ccccc23)cc1 (centres undefined) | ? | -13.8% | ? | · | -13.8% | -74.0*
O=C(Nc1sc2c(c1C(=O)O)CCC2)c1ccccc1 | ? | · | 7.3µM* | 3.2% | · | 84.2
COc1cc(CN2CCOc3ccc(CN4CCC(O)(c5cccnc5)CC4)cc3C2)cc(OC)c1 | · | -16.9% | · | · | 3.5% | ·
COc1cccc2c1C(=O)c1c(O)c3c(c(O)c1C2=O)C[C@@](O)(C(=O)CO)C[C@@H]3O[C@H]1C[C@H](N)[C@H](O)[C@H](C)O1 | 0.366µM* | 72.8% | 0.731µM* | -0.3%[8.37 µM] | 469.0% | -97.7*
CCN1/C(=C/c2ccc3cccc(C)c3[n+]2CC)Sc2ccccc21 | 6.51µM* | · | 2.59µM* | 6.31µM* | · | -103.6*
O=S(=O)(c1ccccc1)n1nc(-c2ccc(Cl)cc2)nc1NCc1ccccc1 | 15.7%[46.1 µM] | -25.7% | ? | · | -20.4% | 62.0
O=C(Nc1ccc(Oc2cccc3ccccc23)cc1)c1ccco1 | ? | · | ? | ? | -19.2% | -67.7*
Cc1ccc(S(=O)(=O)N2CCN(C(=O)N(c3ccccc3)c3ccccc3)CC2)cc1 | ? | · | 18.3µM* | ? | · | ?
COc1ccc([C@]23Cc4cc(C#N)ccc4[C@H](O2)C2=C(CC4(CCCCC4)OC2=O)O3)cc1 | · | · | 1.2%[14.2 µM] | · | · | ·
COCc1nn2c(N)c(-c3ccccc3)cnc2c1-c1ccccc1 | ? | i | 11.8%[46.1 µM] | -3.9% | -19.8% | 19.7
CCN(CC)C(=O)CSc1n[nH]c(=O)n1CCc1ccccc1 | 2.7% | i | 3.2%[46.1 µM] | 13.5% | -2.5% | 38.7
O=C(c1ccc(Cl)cc1)N1CCCCC(Sc2nnc(-c3ccc4c(c3)OCO4)o2)C1=O (centres undefined) | ? | · | ? | -2.5% | · | -66.7*
Cc1cccc(C(=O)Nc2ccc(OCc3cc(=O)n4ccsc4n3)cc2)c1 | 6.1%[46.1 µM] | -4.6% | 11.9%[46.1 µM] | · | -8.0% | 0.0
COc1cccc(CN(C)CC(=O)Nc2cccc(S(=O)(=O)N(C)c3ccccc3)c2)c1OC | ? | -25.3% | ? | ? | -14.2% | -14.0
COc1cccc(N2CCN(C(=O)CN(c3ccc(C)cc3)S(=O)(=O)c3c(C)n[nH]c3C)CC2)c1 | · | ? | · | -0.3% | -15.8% | 17.4
Cc1cc(C)cc(NC(=O)Cn2c(=O)n(-c3cc(C)cc(C)c3)c(=O)c3oc4ccccc4c32)c1 | 4.2%[46.1 µM] | 0.0% | · | · | -16.5% | -60.7*
CCOc1ccc(-n2c(C)c(C(C)=O)c(C(C)=O)c2C)cc1 | 1.3% | · | -0.5% | 1.9% | -27.0% | ?
Cc1cccc(N2CCN(CCCNC(=O)Cn3ncc4c([nH]c5ccccc54)c3=O)CC2C)c1 (centres undefined) | 4.0%[46.1 µM] | -9.4% | · | · | -17.1% | 6.6
SMILES | LASV entry inh | VACV mCherry inh | Marburg entry inh | HCV inhibitor | VACV Venus inh | HCMV inh
COc1cc(NC(=O)Cn2nc(C(F)(F)F)c3c2CCC3)cc(OC)c1OC | -3.6%[46.1 µM] | -14.2% | ? | · | -11.6% | 8.9
Cc1ccccc1OCc1nnc(SCC(=O)Nc2ccc3nc(SCC(=O)Nc4ccccc4)sc3c2)n1C | ? | -5.6% | ? | 1.12µM* | -9.8% | -20.3
O=C(NCCCl)Nc1ccccc1OCCOc1ccccc1NC(=O)NCCCl | ? | 14.1µM* | -0.8%[46.1 µM] | ? | ? | 18.3
O=C(Nc1nonc1-c1ccc(Cl)cc1)c1ccccc1F | 10.4%[46.1 µM] | -16.3% | ? | · | -18.4% | -68.2*
COc1ccc(Nc2cc(C(=O)NCc3ccccc3)c3ccccc3n2)cc1 | -5.7%[46.1 µM] | 0.0% | ? | · | -2.5% | ?
Cc1ccc(C)c(N2CCN(c3nc4ccccc4c(=O)n3-c3ccc(Cl)cc3)CC2)c1 | 15.6%[46.1 µM] | -15.7% | -27.8%[46.1 µM] | · | -14.3% | 1.7

Screening data (PubChem)
